ALDH1A1 inh = blocks purified human ALDH1A1 activity | AID 1030 | P00352 | Purified ALDH1A1, NADH fluorescence, propionaldehyde substrate | 220,000 tested, 7.3% active | Potency, µM (highest dose often 75.3 µM), for inactives: top-dose activity, negative = inhibition, actives largely listed as inhibitors; active = well fitted inhibition curve with a large enough effect, not every such curve was filed as active; inconclusive = small, poorly fitted or top-dose-only effect, or another doubt; inactive = no such curve, though single readings can be large or run the other way;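 note: plate controls were no enzyme wells and a reference inhibitor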
RORg inh = blocks mouse ROR gamma transcriptional activity. Drosophila S2 Gal4-RORgamma UAS-luciferase reporter, 20 h. Potency, µM (titrated, usually from 53.6 µM), for inactives: top-dose activity change, negative = inhibition, actives largely listed as inhibitors. AID 2551. 310,000 tested, 5.4% active. P51450; note: nearly all actives have a fitted effect of over 60% in size
Target sequence (P51450 whole entry, looked up, the tested form may be a part): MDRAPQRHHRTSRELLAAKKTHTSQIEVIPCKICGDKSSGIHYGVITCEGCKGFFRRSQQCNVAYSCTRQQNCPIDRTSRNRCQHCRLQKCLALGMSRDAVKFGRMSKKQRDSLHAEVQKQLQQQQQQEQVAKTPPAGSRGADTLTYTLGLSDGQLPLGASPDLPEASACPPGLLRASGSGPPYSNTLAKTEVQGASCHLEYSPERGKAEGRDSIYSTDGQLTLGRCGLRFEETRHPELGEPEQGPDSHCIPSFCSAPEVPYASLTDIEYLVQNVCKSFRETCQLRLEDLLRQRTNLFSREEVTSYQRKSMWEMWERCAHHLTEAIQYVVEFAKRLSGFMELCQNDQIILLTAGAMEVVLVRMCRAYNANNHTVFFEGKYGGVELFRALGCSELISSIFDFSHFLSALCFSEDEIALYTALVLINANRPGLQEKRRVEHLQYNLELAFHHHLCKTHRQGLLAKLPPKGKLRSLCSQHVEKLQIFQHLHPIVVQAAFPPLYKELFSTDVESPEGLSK
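A Gal4/UAS one-hybrid system in insect cells: metallothionein-promoter Gal4–ROR gamma fusion plus Photinus luciferase reporter. Copper sulfate 700 uM final, 20 hr ambient incubation, luminescent detection after 10 min with reagent.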
VP16 counter = counter-screen for ROR gamma inhibitors: Gal4-VP16 reporter. Drosophila S2 Gal4-VP16 UAS-luciferase, luminescence, 20 h. Potency, µM (series often up to 53.6 µM), for inactives: at the highest dose activity, negative = inhibition, usual class: inhibitors. 310,000 tested, 3.5% active. AID 2546;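 note: Gal4-VP16 expression switched on by copper sulfate through the metallothionein promoter; nearly all actives have a fitted effect of over 50% in size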
Sfp PPTase inh = inhibitors of Bacillus subtilis Sfp phosphopantetheinyl transferase. Q9F4F7. Biochemical Sfp PPTase activity, qHTS. Potency, µM, for the others: largest response in the series, negative = inhibition, most hits filed as inhibitors. 310,000 tested, 3.5% active;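 note: the enzyme is Sfp with the accession as filed and its product quenches rhodamine fluorescence; 0% = enzyme reaction without inhibitor and -100% = no enzyme wells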
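With Hepes-Na pH 7.6 buffer containing 10 mM MgCl2, Sfp (15 nM) modified BHQ-2-YbbR (12.5 uM) using rhodamine-CoA (5 uM). Two reads 30 minutes apart at 525/598 nm yielded each well's rate.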
PLK1 PBD inh = inhibitors of human PLK1 polo-box domain binding. P53350. Plk1 PBD binding of FITC phosphopeptide, fluorescence polarization. Potency, µM, for inactives: max response, negative = inhibition, most hits filed as inhibitors. 360,000 tested, 2.8% active. AID 720504; note: series mostly up to about 57 µM; nearly all actives have a fitted effect of over 65% in size
* marks the source's active call; other numbers are inactive results; ? = inconclusive; . = no result given; [ ] = remark or other dose. In the library only some 12% were active in any assay of this set; here they are far more common. Unless noted, calls come from the whole dose curve; as a rule, active = well fitted curve in the direction sought with a large enough effect; inconclusive = small, poorly fitted or top-dose-only effect, or another doubt; inactive = no such curve, though single readings can be large; an effect the other way counts as inactive or inconclusive. Unless noted, % is set by controls: 0 for no effect and ±100 for the full control effect; potency is the fitted concentration of half-maximal effect.

SMILES	ALDH1A1 inh	RORg inh	VP16 counter	Sfp PPTase inh	PLK1 PBD inh
Cc1ccc(OCCn2cc(/C=C3\C(=O)NN(c4ccccc4)C3=O)c3ccccc32)cc1	-2.1%	24.7%	-6.2%	?	-6.6%
CCC(Cc1ccccc1)NC(=O)/C=C/c1ccco1 (centres undefined)	.	-0.1%	-2.0%	56.2µM*	-28.9%
Cc1[nH]c2ccccc2c1C(=O)COC(=O)c1ccc[n+]([O-])c1	.	31.1%	-0.8%	-0.6%	2.8%
COc1cc(/C=N/n2c(COc3ccccc3)n[nH]c2=S)cc(OC)c1OC(C)=O	.	-12.8%	-12.5%	?	?
N/C(=N\C(=S)Nc1ccccc1)c1ccccc1	.	7.94µM*	?	0.8%	-0.3%
COC(=O)c1ccc(C)c(NS(=O)(=O)c2ccc(C)c([N+](=O)[O-])c2)c1	?	1.1%	-14.3%	0.7%	?
Cc1ccc(Nc2nc3ccccc3c(=O)[nH]2)cc1C	6.4%	?	-15.9%	2.1%	1.3%
O=C(Nc1ccc(N2CCOCC2)cc1)c1ccncc1	8.9%	20.6%	-13.4%	1.6%	-0.8%
COc1ccccc1CN1CCNC(=O)C1CC(=O)NCCCn1cccn1 (centres undefined)	25.1µM*	2.8%	-5.0%	-2.2%	-18.7%
CCOC(=O)C1=C(C)N(CC)C(=S)NC1c1ccc(Cl)cc1 (centres undefined)	?	7.08µM*	6.31µM*	-5.0%	-6.6%
Cc1nnc(NC(=O)Oc2ccccc2)s1	9.2%	-20.1%	-9.4%	-6.1%	-10.1%
COc1ccc(-n2c(N3CCN(C)CC3)nc3sc4c(c3c2=O)CCCCC4)cc1	2.82µM*	11.0%	-13.7%	-5.5%	-0.7%
C[C@@H]1CN([C@@H](C)CO)C(=O)c2cc(Br)cnc2O[C@H]1CN(C)C(=O)Cc1cccnc1	.	.	.	.	-9.5%
O=C(c1ccc(Br)o1)N1CCN(C/C=C/c2ccccc2)CC1	0.9%	29.1%	1.6%	10.4%	-6.5%
Cc1ccc(S(=O)(=O)CCSc2n[nH]c(=O)n2-c2ccccc2)cc1	20µM*	?	-1.3%	18.8%	-2.7%
COCCn1c(C)cc(C(=O)Cn2nc(C(=O)O)c3ccccc3c2=O)c1C	13.5%	5.62µM*	?	9.2%	-0.3%
Cc1cc(C(F)F)n2ncc(C(=O)NC3CCCCCC3)c2n1	12.6µM*	0.6%	12.6%	6.9%	1.7%
COc1cccc(-c2cc(C(=O)N3CCc4ccccc4C3)[nH]n2)c1	.	1.12µM*	-11.2%	11.1%	1.4%
COc1ccc2nc(Cl)c(/C=N/Nc3ccccn3)cc2c1	-0.2%	11.2µM*	?	15.8µM*	-2.9%
CNC(=O)C[C@H]1C(=O)N(c2ccccc2)C[C@@H]1C	.	.	.	.	0.7%
CC(C)c1csc(CN2CCC(C(=O)Nc3cccc(-c4ccco4)c3)CC2)n1	.	.	.	.	-4.9%
CC(Nc1oc(-c2ccccc2)nc1-c1cccc2ccccc12)c1ccccc1 (centres undefined)	-11.6%	27.0%	-2.3%	-5.1%	.
CN1CCN(c2ccccc2NC(=O)c2ccc(N3CCCC3)c([N+](=O)[O-])c2)CC1	?	9.0%	3.1%	9.5%	-7.4%
Cc1cc(C)nc(SCC(=O)NC2CCCC2)n1	13.0%	20.5%	-2.0%	11.8%	-14.3%
COc1ccc(NC(=O)CSc2ccc(-c3ccccn3)nn2)cc1OC	14.1µM*	?	1.8%	1.4%	-1.7%
SMILES	ALDH1A1 inh	RORg inh	VP16 counter	Sfp PPTase inh	PLK1 PBD inh
O=C(/C=C/c1ccc(S(=O)(=O)N2CCOCC2)cc1)NCc1ccccc1F	.	.	.	.	-5.4%
N#Cc1cc(-c2ccccc2)cnc1Cl	3.55µM*	?	2.3%	5.4%	-7.5%
Cc1cc(C)c2sc(NNC(=O)c3ccc(S(=O)(=O)N4CCc5ccccc5C4)cc3)nc2c1	2.1%	4.47µM*	5.01µM*	9.9%	-10.7%
CCCn1cnnc1CNC(=O)[C@H]1O[C@@H](n2cnc3c(N)ncnc32)[C@H](O)[C@@H]1O	.	.	.	.	-2.3%
COc1cc(C(=O)NNC(=O)/C=C/c2ccco2)cc(OC)c1OC	.	.	.	.	-11.5%
c1c[nH]c(CN2CCN(Cc3ncc[nH]3)CC2)n1	1.3%[13.5 µM]	.	.	.	3.3%
COC(=O)C1=C(C)N(Cc2ccc(OC)c(OC)c2)C(=O)C1	2.0%	-23.4%	0.6%	8.5%	21.2µM*
CSc1cccc(NC(=O)Cn2cccc2)c1	0.631µM*	23.6%	-2.4%	-1.3%	-4.7%
COC(=O)c1cccc(/C=N/NC(N)=S)c1O	-9.5%	2µM*	7.08µM*	16.7%	-12.5%
CCn1c([N+](=O)[O-])nc2c1c(=O)[nH]c(=O)n2C	15.8µM*	0.562µM*	17.8µM*	-4.8%	-17.4%
Cc1ccc(-n2c(N)c(C(N)=O)sc2=S)c(C)c1	7.5%	-6.0%	7.1%	20µM*	6.7µM*
COc1ccc(C(=O)N/C(=C\c2ccc(Cl)cc2)C(=O)NCCN2CCOCC2)cc1	.	.	.	.	2.7%
S=C(c1ccc2c(c1)OCO2)N1CCN(c2cccc(Cl)c2)CC1	.	.	.	.	9.47µM*
COc1ccc(C)cc1-n1nnnc1SCC1CCCCO1 (centres undefined)	31.6µM*	-22.8%	8.8%	0.7%	-0.2%
CC(C)CCCC(C)C1CC(=O)C2=C3CCC4CC(O)CCC4(C)C3CCC21C (centres undefined)	.	4.1%	-7.1%	-11.1%	.
O=C(N/C=C/c1ccco1)OCc1ccccc1	?	35.7%	-12.6%	-12.9%	-0.7%
Cc1cnc(CNc2ncncc2-c2cccc(NS(C)(=O)=O)c2)cn1	13.7%	11.7%	-16.7%	-5.1%	.
COc1ccc(NC(=O)c2ccc3c(=O)n(Cc4ccco4)c(=S)[nH]c3c2)c(OC)c1	0.891µM*	?	-0.8%	4.1%	-12.5%
Clc1ccccc1-c1nnc2sc(-c3cccs3)nn12	14.1µM*	-25.0%	1.8%	?	?
